Compound activity as filed in PubChem BioAssay.
BoNT A protease: inhibitors of Botulinum neurotoxin A light chain protease | multiplex microsphere protease substrate cleavage, flow cytometry | inhibition, % at 10 µM | 360,000 tested, 0.17% active | AID 588499; note: plate controls were buffer without enzyme for full effect and enzyme alone for no effect
Bead autofluor: counter-screen for toxin protease inhibitors: compound fluorescence. AID 624483. fluorescence intensity (test concentration not listed). compound autofluorescence counterscreen, microsphere flow cytometry; stronger effect = higher value. 360,000 tested, 3.1% active; in the data active = fluorescence intensity above about 16000; inconclusive = no clear call, values can overlap the other calls
Anthrax LF prot: inhibitors of Bacillus anthracis lethal factor protease; AID 588501; multiplex microsphere protease cleavage assay, LF; inhibition, % at 10 µM; P15917; 360,000 tested, 0.12% active; note: plate controls were buffer without enzyme for full effect and enzyme alone for no effect
BoNT-F LC inh: BoNT F light chain protease inhibition | Multiplex microsphere protease cleavage assay, flow cytometry | inhibition, % at 10 µM | 360,000 tested, 0.22% active; in the data active = inhibition above about 35%, passing the limit was not always enough; inconclusive = no clear call, values can overlap the other calls; note: plate controls were buffer without enzyme for full effect and enzyme alone for no effect
MazF activator: increases E. coli MazEF RNase cleavage of RNA; AID 504720; activation, % at 20 µM; P0AE70; FAM/BHQ RNA-DNA oligo cleavage fluorescence, 5 h; 350,000 tested, 0.32% active; in the data active = activation above about 50%
Target sequence (P0AE70 whole entry, looked up): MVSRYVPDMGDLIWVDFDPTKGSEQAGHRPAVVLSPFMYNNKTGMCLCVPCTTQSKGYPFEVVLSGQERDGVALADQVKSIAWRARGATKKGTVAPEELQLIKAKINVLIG
* marks the source's active call; other numbers are inactive results; i = inactive; ? = inconclusive; · = no result shown. Hits are enriched below; roughly 3.6% of the tested compounds scored in any of these assays. Cut-off read from the data, not from the text of the source, unless noted: active = inhibition above about 30%; inconclusive = no clear call, values can overlap the other calls; inactive = below that.

SMILES	BoNT A protease	Bead autofluor	Anthrax LF prot	BoNT-F LC inh	MazF activator
CCc1nc(SCC(=O)c2ccc3c(c2)OCCO3)c2ccccc2n1	0.9	22675*	-1.8	0.0	-3.7
COc1ccc(/C=N/NC(=O)Cn2cnc3ccccc3c2=O)cc1OC	0.2	8036	-3.3	-2.5	5.1
COc1ccc([C@H]2C[C@@H](n3cc(COC(=O)c4ccccc4)nn3)[C@H](O)CN2Cc2cccs2)cc1	0.3	3808	5.6	-3.9	-5.8
CCn1nc(NC(=O)c2ccco2)c2cc3ccccc3nc21	0.1	16504*	-0.4	-2.5	-8.6
O=C(NCc1ccccc1Cl)C1CCC(=O)N(CC2CCCCC2)C1 (stereo not given)	3.0	5456	0.6	2.5	8.0
CCOC(=O)c1cccc(NC(=O)CSc2nnc(C)n2CC2CCCO2)c1 (stereo not given)	-0.1	2984	7.6	-16.2	2.2
O=C(O)c1cccc(-n2cccc2C=C2C(=O)c3ccccc3C2=O)c1	1.0	2508	1.8	1.0	-28.1
CCn1c(SCc2cc(=O)[nH]c3ccccc23)nc2c1c(=O)n(C)c(=O)n2C	-4.2	24332*	-2.1	-8.7	5.0
CC(=O)Nc1ccc(C(=O)OCC(=O)NC2CCCCCC2)cc1	-0.5	4336	-2.2	-6.7	-4.7
C[C@@H]1CN(S(=O)C(C)(C)C)[C@H](CCO)/C1=C\CCO (stereo not given in full)	-0.3	3446	4.3	-3.2	0.6
CC(C)(CO)NCc1ccccc1OCC(=O)Nc1ccccc1	-1.2	6667	-2.6	-8.3	0.1
CC[C@]12c3[nH]c4cc(CCC(=O)N(C)C)ccc4c3CCN1C(=O)[C@@H](CC(=O)NCC13CC4CC(CC(C4)C1)C3)C[C@@H]2C(=O)N1CCN(C(=O)c2ccco2)CC1	0.0	3495	-4.1	1.3	11.3
CCOC(=O)Nc1sc2c(c1C(=O)OCC)CCC2	-0.7	9758	-16.9	-2.6	-4.7
O=C1C2C3C=CC(C3)C2C(=O)N1CN(Cc1ccccc1)CN1C(=O)C2C3C=CC(C3)C2C1=O (stereo not given)	-0.9	16805*	-0.6	-2.1	4.1
COc1cccc(-c2nnc(SCc3cccnc3)o2)c1	-2.7	17724*	-2.5	-6.6	-1.3
CN(C)c1nc(OCCNC(=O)COc2ccc(Cl)cc2Cl)nc(N2CCCCC2)n1	-0.6	11258	-7.2	-3.9	-8.4
COc1cc(CN2CCC(C(=O)NCC(C)(C)CN(C)C)CC2)ccc1OCc1ccccc1	0.3	3685	-3.1	?	13.3
COC(=O)c1cccc(NC(=O)c2ccco2)c1	0.9	2465	5.5	1.7	4.4
CNc1ccc2ncc(-c3cccc(C(=O)N(C)C)c3)n2n1	0.0	3290	-3.0	-8.6	·
CCn1c(CN2CCOCC2)nnc1SCC(=O)Nc1ccc(C(C)=O)cc1	0.1	4772	-4.6	-2.1	-5.4
CN(C)CC1CCCCC1OC(=O)c1ccc(S(=O)(=O)N(C)c2ccccc2)cc1 (stereo not given)	0.3	5749	-3.1	-7.7	14.9
CCC1Nc2ccccc2-c2nnc(SC)nc2O1 (stereo not given)	-0.6	2570	-6.9	-1.9	-2.5
Cc1ccc(S(=O)(=O)Cc2ccc(C(=O)NCCCN3CCCC3=O)o2)cc1	-1.4	20958*	-1.8	-2.1	3.9
CCn1cc(Cl)c(C(=O)Nc2c(C)nn(Cc3c(F)c(F)c(F)c(F)c3F)c2C)n1	3.1	4843	3.5	9.8	1.9
O=C(CN1CCN(Cc2ccccc2)CC1)c1ccc(Br)cc1	0.2	21164*	4.1	-4.6	-4.8
SMILES	BoNT A protease	Bead autofluor	Anthrax LF prot	BoNT-F LC inh	MazF activator
COc1ccc(C(=O)c2ccccc2)c(O)c1	-1.3	23016*	-2.0	-3.2	-7.5
Nc1[nH]c(C(=O)c2ccccc2)c(-c2ccncc2)c1C(=O)NCc1ccc(Cl)cc1	-0.6	5776	-4.7	-8.3	·
CCC12CC3CC(C1)CC(C(=O)Nc1nn[nH]n1)(C3)C2	?	23265*	-7.3	1.6	-4.0
Cc1ccc(C2=NN(S(C)(=O)=O)C(c3cccs3)C2)cc1 (stereo not given)	-1.9	?	-8.1	-16.3	7.8
COc1ccc(-c2cc(C(F)F)n3ncc(C(=O)N4CCN5CCCC5C4)c3n2)cc1 (stereo not given)	11.5	17221*	-16.4	16.3	9.0
CCOC1=C2[C@H](c3ccccc3)N(S(=O)(=O)c3ccc(C)cc3)[C@H](C(C)C)[C@H]2n2c(=O)n(-c3ccccc3)c(=O)n2C1	0.8	5894	1.4	5.2	·
CC1(C)CC(=O)c2cc(OCC(=O)N3CCCCCC3)ccc2O1	15.8	14619	-17.2	19.6	-2.7
COC(=O)NC1CSCC1OC(=O)CN1C(=O)c2ccccc2C1=O (stereo not given)	-1.9	20984*	-1.4	-2.5	-1.9
O=C(CCCc1nc(-c2ccc(Cl)cc2)no1)N1CCOCC1	0.0	5296	3.4	-5.7	-1.2
OC[C@@H]1CN(Cc2ccc(Cl)cc2)C[C@H](n2cnc3c(Nc4ccccc4)ncnc32)O1	-0.1	3771	-1.3	2.0	·
CC(=O)Nc1ccc(N2C(C(C)=O)=NN(c3ccc(Cl)cc3)C2c2sccc2C)cc1 (stereo not given)	-2.7	12370	-14.8	-10.4	-52.3
C(=N\n1cnnc1)/c1cccn1-c1ccccc1	-1.5	16775*	-2.0	-4.3	7.1
CCN(CC)CCCN=Cc1c(O)n(CCc2ccc(OC)c(OC)c2)c(=O)[nH]c1=O	?	21750*	-0.1	-0.1	0.2
Cc1ccc(N2CC(C(N)=O)CC2=O)cc1 (stereo not given)	?	18778*	4.0	3.9	-0.2
CC(C)CCOC(=O)C1C(c2ccccc2)C(C(=O)O)C1c1ccccc1 (stereo not given)	-2.6	25168*	0.2	-3.0	-3.4
Cc1snc(SCC(=O)c2ccc(Cl)cc2)c1C#N	?	22846*	1.1	-1.9	6.9
Cc1ccc(/C=N/NC(=O)c2ccco2)s1	-2.7	25160*	-0.8	-3.7	-1.5
COC(=O)C1=C(C)N(Cc2ccc(OC)cc2)C(=O)C1	-2.4	20549*	-6.3	-3.0	-4.0
COc1ccc(NC(=O)CN(C)S(=O)(=O)c2ccccc2)cc1	0.2	20336*	-3.6	0.5	14.1
Cc1ccc(C)c(NC(=O)CSc2nnc([C@@H](N)Cc3ccccc3)o2)c1	-3.4	24097*	-3.9	-4.8	-8.1
CCc1ccccc1NC(=O)CNC(=O)c1cc(C2CC2)nn1-c1ccccc1	0.5	3797	5.0	8.4	-1.6
O=S(=O)(Nc1ccc(Cc2ccncc2)cc1)c1ccc(Cl)c(Cl)c1	0.3	16421*	-3.6	1.5	-1.0
O=C(NCC(=O)N1CCN(S(=O)(=O)c2c(F)cccc2F)CC1)c1ccccc1F	0.9	?	2.1	27.6	0.2
COc1ccc(C2=Nn3c(nnc3-c3ccncc3)SC2)cc1	?	?	?	-3.4	-2.0
Fc1ccc(-c2ccnc3nc(-n4cccc4)nn23)cc1	0.9	9565	-0.6	3.8	3.0
SMILES	BoNT A protease	Bead autofluor	Anthrax LF prot	BoNT-F LC inh	MazF activator
CC1CCc2c(sc(NC(=O)COC(=O)c3ccccc3NCc3ccco3)c2C#N)C1 (stereo not given)	-0.7	22501*	-9.3	-2.4	-2.3
COC(CNC(=O)c1ccc2c(c1)nc(C)n2-c1cc(C)cc(C)c1)OC	3.0	2960	0.0	10.5	-0.4
COc1ccc(OC)c(NC(=O)CC2C(=O)NCCN2C(=O)c2ccccc2)c1 (stereo not given)	-2.6	3679	-7.8	-19.2	7.0
COc1cc2c(cc1OC)-c1cc(Nc3cccc(C)c3)nc(=O)n1CC2	-2.9	4231	4.1	-5.4	10.4
CCC(C)c1ccccc1NC(=O)COC(=O)c1ccc(C)c(NC(=O)c2ccco2)c1 (stereo not given)	-0.4	21016*	-0.4	0.5	9.6
COc1ccc(C(=Cc2ccccc2[N+](=O)[O-])C(=O)O)cc1	-0.5	2909	-6.7	-8.8	2.5
COc1ccc2[nH]c3c(c2c1)CCN1C(=O)C(CC(=O)NCCC2=CCCCC2)C[C@H](C(=O)N2CCOCC2)[C@@]31C (stereo not given in full)	0.2	3780	1.9	1.2	8.1
Cc1nc(C)c(C(=O)Nc2ccc(Oc3ccccc3)cc2)o1	3.7	19915*	0.7	2.8	-0.3
